LMP1 NFkB inh – inhibitors of Epstein-Barr LMP1-induced NF-kappaB reporter; 350,000 compounds, 0.69% hits; LMP1-induced NF-kappaB luciferase reporter cells, luminescence; inhibition, % at 12.5 µM; in the data active means inhibition above about 41%;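 further: 0% = neutral control wells and 100% = reference inhibitor control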
TROY NFkB inh – TROY signaling inhibition | AID 1347056 | Q293 LMP1-TROYcd NF-kB luciferase reporter, 4 h | inhibition, % at 10 µM | 360,000 compounds, 0.98% hits;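 active means compounds whose plate-normalised and pattern-corrected inhibition of the luciferase reporter signal at the single screening dose is 50% or more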
TWEAK-Fn14 inh – inhibitors of TWEAK-Fn14 interaction signaling; TWEAK-stimulated Fn14 reporter cells, luciferase luminescence, 8 h; inhibition, % at 10 µM; 360,000 compounds, 2% hits; AID 1159606; in the data active means inhibition above about 50%
HIF-2a block – inhibitors of HIF-2a; 786-0 RCC cells HIF-2a reporter, luciferase luminescence, overnight; inhibition, % at 18.8 µM; 360,000 compounds, 0.72% hits;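 active means inhibition of the luminescence signal of 40% or more relative to plate controls, in a single-dose primary screen at 18.75 µM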
MITF TRPM1 inh – reduces MITF-dependent TRPM1 promoter luciferase signal; SK-MEL-5 TRPM1 promoter luciferase, 24 h; inhibition, % at 12.5 µM; 330,000 compounds, 0.83% hits; AID 488899;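 active means mean inhibition across replicates of 60% or more, whatever share of single replicates reaches that level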
Shn3 inh set2 – Schnurri-3 reporter inhibition in Clone20 osteoblasts. inhibition, % at 12.5 µM. Clone20 osteoblast Shn3 3'UTR firefly luciferase, 24 h. AID 588674. 360,000 compounds, 0.52% hits;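 active means mean inhibition of at least 75% with every replicate also reaching 75%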;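 further: 0% = median of neutral control wells and 100% = pilot-screen positive control compound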
Active calls of the source: *; . = not tested or not shown. Shown are actives, neighbours in structure and some others; about 3.4% of the full set was active somewhere.

SMILES	LMP1 NFkB inh	TROY NFkB inh	TWEAK-Fn14 inh	HIF-2a block	MITF TRPM1 inh	Shn3 inh set2
Cc1ccc(NC(=O)Nc2ccc3c(c2)nc(C)n3C)cc1	-4	-30	21	-118	-9	-116
COC(=O)C1=C(C)NC(C)=C(C(=O)OC)C1c1ccc2ccccc2n1	-12	-5	8	1	4	18
O=C(CN1C(=O)c2ccccc2S1(=O)=O)c1cccc(Br)c1	4	80*	99*	-13	40	53
COc1ccc(N2CCN(C(=O)COCc3cc(-c4ccc5c(c4)OCO5)on3)CC2)cc1	-5	-20	9	-11	13	19
COc1cc2sc(NC(=O)c3ccco3)nc2cc1Cl	-23	-72	-15	-217	-60	-29
FC(F)(F)c1cccc(-c2nc3nc(Cl)c(Cl)nc3[nH]2)c1	19	34	64*	-393	-8	-3
CCOc1ccccc1-c1c2cc(O)c(=O)cc-2oc2cc(O)c(O)cc12	9	22	74*	8	31	-34
O=C(Nc1ccc(N2CCOCC2)cc1)Nc1ccc2nc(-c3ccco3)c(-c3ccco3)nc2c1	-70	4	17	0	-13	41
CC(=O)Nc1nc(-c2ccc3c(c2)CCN3S(C)(=O)=O)cs1	-30	-18	5	-154	-33	-39
Cc1cc(C(F)(F)F)c(C#N)c(SCC(=O)Nc2nc3cc(Br)ccc3s2)n1	-5	72*	79*	-86	-3	-24
CC(C)/C=C/CN1CCC(Oc2ccc(C(=O)N3CCCC3)cc2)CC1	-6	-4	-13	8	0	-4
Cc1nc(Nc2nc(CSc3ccc(Cl)cc3)cc(=O)[nH]2)nc2ccccc12	-1	-7	-5	6	7	-13
COc1ccccc1Cc1c(-c2ccc(F)cc2)nc2ccc(Cl)cn12	.	-23	-24	-176	.	-28
CCc1c(C)nc2ccc(Br)cc2c1SCCC#N	26	48	79*	23	-8	12
Cc1ccc(-n2c(=O)c3c(c4cc(C)ccc4n3C)n(CC(=O)NCC3CCCO3)c2=O)cc1 (stereo unspecified)	49*	-2	-8	23	.	6
FC(F)(F)c1nc(N2CCN(c3ccccc3)CC2)nc2c1CCCCC2	-3	57*	94*	-2	3	9
COc1ccc(-c2cc(C(F)(F)F)n3nc(C(=O)N4CCOCC4)nc3n2)cc1	44*	2	-14	0	-1	7
CC1CCCC(C)N1C(=O)COC(=O)c1n[nH]c(=O)c2ccccc12 (stereo unspecified)	3	-5	1	7	5	3
OC(COc1ccc(Br)cc1)CN1CCN(c2ccccc2)CC1 (stereo unspecified)	-30	11	-16	18	7	6
CCN1CCN(C(=O)Nc2cccc3ccccc23)CC1	-5	56*	7	4	13	-11
CCOC(=O)Cc1csc(NC(=O)c2c(O)c3ccccc3n(CC(C)C)c2=O)n1	9	36	54*	11	19	10
CC1(C)CC(CC(=O)O)(c2ccc(F)cc2)CCO1 (stereo unspecified)	4	-9	-2	7	-9	5
Cc1cccc(N2C(=O)N3[C@@H]4c5ccccc5OC[C@@H]4[C@@H](c4ccccc4)[C@@]3(C)C2=O)c1	3	17	-5	-2	-1	5
Nc1ccc(S(=O)(=O)NNC(=O)C(=O)NNc2ccccc2)cc1	-19	4	-10	19	-5	-13
COc1ccc(-c2nc3c4c(ncn3n2)-c2ccccc2CC42CCCC2)cc1	2	2	18	19	8	-23
CC(C)Oc1ccc(CSC(=N)N)cc1	-5	-2	65*	-4	5	7
CC1=NN(C(=O)c2c(Br)cnn2C)C(O)(C(F)(F)F)C1 (stereo unspecified)	-13	-4	72*	12	-1	-7
O=C(N/N=C/c1ccc2cccnc2c1)c1ccco1	20	32	52*	-123	1	21

Bioassay records: PubChem BioAssay, several laboratories
